{"source": "the supplement of paper PMC8728848", "binders": {"B1": {"name": "Mindin (Homo sapiens), Q9BUD6 (protein)", "chain": "MENPSPAAALGKALCALLLATLGAAGQPLGGESICSARALAKYSITFTGKWSQTAFPKQYPLFRPPAQWSSLLGAAHSSDYSMWRKNQYVSNGLRDFAERGEAWALMKEIEAAGEALQSVHEVFSAPAVPSGTGQTSAELEVQRRHSLVSFVVRIVPSPDWFVGVDSLDLCDGDRWREQAALDLYPYDAGTDSGFTFSSPNFATIPQDTVTEITSSSPSHPANSFYYPRLKALPPIARVTLVRLRQSPRAFIPPAPVLPSRDNEIVDSASVPETPLDCEVSLWSSWGLCGGHCGRLGTKSRTRYVRVQPANNGSPCPELEEEAECVPDNCV"}, "B2": {"name": "Siglec-H (Mus musculus), Q4QQK7 (protein)", "chain": "MLLSRLLPLLWVLKWASGNCFILPREVIGTYPSLTLELQSVTVQEGLCVLVPCHLIEYPMNRWSDAAFGYWFHEGENTHPDSLVATNKPYQLVQKEMQSRFHFSGDCSLDIRDAQKGDNGSYFFRLEKGGKTWNFCEERISVHVTDLTHSPNISIPQTLELGRPTNVMCSVPWACERGTPPIFSWMSAALISLGPTTTLSSVLTLTPRLQDHGTNLTCQVTFPGAGVTVQKTIQLNVTYNSQNSTAHVSGRVGPGKPRPLADVVQVAMGEAAIKFLLLGICFFFLSKRSHTKRVERPATHMDQAHAVMD"}}, "assay_in_all_cases": "glycan array binding signal (z-score within array); higher = stronger binding", "conditions_in_all_cases": "glycan notation: IUPAC condensed, linker removed", "key": {"[1]": {"target": "Fuc(a1-2)Gal", "summary_of_the_method": "(§1)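 Glycan array data were curated from 3228 arrays in the Consortium for Functional Glycomics database and kept only where the protein sequence was available. Glycan names were converted to IUPAC-condensed notation, and columns mapping to the same glycan were averaged. The binding signal is a within-array Z-score, averaged across arrays of the same protein sequence at different concentrations or buffers and across linkers. Negative Z-scores can be read as non-binding.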"}, "[2]": {"target": "Fuc(a1-2)Gal(b1-4)GlcNAc(b1-3)Gal(b1-4)GlcNAc", "summary_of_the_method": "as §1"}, "[3]": {"target": "Fuc(a1-2)Gal(b1-4)[Fuc(a1-3)]GlcNAc", "summary_of_the_method": "as §1"}, "[4]": {"target": "Fuc(a1-2)Gal(b1-4)[Fuc(a1-3)]GlcNAc(b1-3)Gal(b1-4)[Fuc(a1-3)]GlcNAc", "summary_of_the_method": "as §1"}, "[5]": {"target": "Fuc(a1-2)[Gal(a1-3)]Gal(b1-4)[Fuc(a1-3)]GlcNAc", "summary_of_the_method": "as §1"}, "[6]": {"target": "Fuc(a1-2)[GalNAc(a1-4)]Gal(b1-4)GlcNAc", "summary_of_the_method": "as §1"}, "[7]": {"target": "Fuc(a1-3)[Gal(b1-4)]GlcNAc(b1-4)Gal(b1-4)[Fuc(a1-3)]GlcNAc", "summary_of_the_method": "as §1"}, "[8]": {"target": "Gal(a1-3)Gal", "summary_of_the_method": "as §1"}, "[9]": {"target": "Gal(a1-3)Gal(b1-4)[Fuc(a1-3)]GlcNAc", "summary_of_the_method": "as §1"}, "[10]": {"target": "Gal(a1-4)Gal(b1-4)GlcNAc", "summary_of_the_method": "as §1"}, "[11]": {"target": "Gal(b1-3)GlcNAc(b1-3)Gal(b1-3)GlcNAc", "summary_of_the_method": "as §1"}, "[12]": {"target": "Gal(b1-3)GlcNAc(b1-3)Gal(b1-4)GlcNAc", "summary_of_the_method": "as §1"}, "[13]": {"target": "Gal(b1-3)[Fuc(a1-4)]GlcNAc(b1-3)Gal(b1-4)GlcNAc", "summary_of_the_method": "as §1"}, "[14]": {"target": "Gal(b1-4)GlcNAc(b1-3)[Gal(b1-4)GlcNAc(b1-6)]GalNAc", "summary_of_the_method": "as §1"}, "[15]": {"target": "Gal(b1-4)GlcNAc(b1-6)Gal(b1-4)GlcNAc(b1-6)GalNAc", "summary_of_the_method": "as §1"}, "[16]": {"target": "Gal(b1-4)GlcNAc(b1-6)GalNAc", "summary_of_the_method": "as §1"}, "[17]": {"target": "GalNAc(b1-3)GalNAc", "summary_of_the_method": "as §1"}, "[18]": {"target": "GlcNAc(b1-3)[GlcNAc(b1-6)]Gal(b1-4)GlcNAc", "summary_of_the_method": "as §1"}, "[19]": {"target": "Man(a1-2)Man(a1-2)Man(a1-3)Man", "summary_of_the_method": "as §1"}, "[20]": {"target": "Neu5Ac(a2-3)Gal", "summary_of_the_method": "as §1"}, "[21]": {"target": "Neu5Ac(a2-3)Gal(b1-3)[Fuc(a1-4)]GlcNAc(b1-3)Gal(b1-4)[Fuc(a1-3)]GlcNAc", "summary_of_the_method": "as §1"}, "[22]": {"target": "Neu5Ac(a2-3)Gal(b1-4)GlcNAc(b1-6)[Gal(b1-3)]GalNAc", "summary_of_the_method": "as §1"}, "[23]": {"target": "Neu5Ac(a2-3)Gal(b1-4)[Fuc(a1-3)]GlcNAc", "summary_of_the_method": "as §1"}, "[24]": {"target": "Neu5Ac(a2-8)Neu5Ac(a2-8)Neu5Ac(a2-3)Gal(b1-4)Glc", "summary_of_the_method": "as §1"}, "[25]": {"target": "Neu5Gc(a2-6)Gal(b1-4)GlcNAc", "summary_of_the_method": "as §1"}, "[26]": {"target": "Fuc(a1-2)Gal(b1-3)GalNAc(b1-3)Gal", "summary_of_the_method": "as §1"}, "[27]": {"target": "Fuc(a1-2)Gal(b1-3)GlcNAc(b1-3)Gal(b1-4)Glc", "summary_of_the_method": "as §1"}, "[28]": {"target": "Fuc(a1-2)[GalNAc(a1-3)]Gal(b1-3)GlcNAc", "summary_of_the_method": "as §1"}, "[29]": {"target": "Fuc(a1-3)[Gal(b1-4)]GlcNAc(b1-4)Gal(b1-4)[Fuc(a1-3)]GlcNAc(b1-4)Gal(b1-4)[Fuc(a1-3)]GlcNAc", "summary_of_the_method": "as §1"}, "[30]": {"target": "Fuc(a1-4)GlcNAc", "summary_of_the_method": "as §1"}, "[31]": {"target": "Gal(b1-3)GalNAc(b1-3)Gal(a1-4)Gal(b1-4)Glc", "summary_of_the_method": "as §1"}, "[32]": {"target": "Gal(b1-4)GlcNAc(b1-3)Gal(b1-4)GlcNAc", "summary_of_the_method": "as §1"}, "[33]": {"target": "Gal3S(b1-4)GlcNAc6S", "summary_of_the_method": "as §1"}, "[34]": {"target": "Neu5Ac(a2-3)Gal(b1-3)[Neu5Ac(a2-6)]GalNAc", "summary_of_the_method": "as §1"}, "[35]": {"target": "Neu5Ac(a2-6)Gal(b1-4)GlcNAc(b1-3)Gal(b1-4)GlcNAc", "summary_of_the_method": "as §1"}, "[36]": {"target": "Neu5Ac(b1-6)GalNAc", "summary_of_the_method": "as §1"}, "[37]": {"target": "Neu5Gc(a2-3)Gal(b1-4)[Fuc(a1-3)]GlcNAc", "summary_of_the_method": "as §1"}}, "note": "The sample as a whole holds a higher share of the strongest signals than the screen did.", "data": [{"binder": "B1", "values": [{"measurement": "glycan array binding signal (z-score)", "setting": "[1]", "value": -0.273}, {"measurement": "glycan array binding signal (z-score)", "setting": "[2]", "value": -0.186}, {"measurement": "glycan array binding signal (z-score)", "setting": "[3]", "value": -0.185}, {"measurement": "glycan array binding signal (z-score)", "setting": "[4]", "value": 0.005}, {"measurement": "glycan array binding signal (z-score)", "setting": "[5]", "value": -0.133}, {"measurement": "glycan array binding signal (z-score)", "setting": "[6]", "value": 2.81}, {"measurement": "glycan array binding signal (z-score)", "setting": "[7]", "value": -0.142}, {"measurement": "glycan array binding signal (z-score)", "setting": "[8]", "value": -0.238}, {"measurement": "glycan array binding signal (z-score)", "setting": "[9]", "value": 0.093}, {"measurement": "glycan array binding signal (z-score)", "setting": "[10]", "value": -0.141}, {"measurement": "glycan array binding signal (z-score)", "setting": "[11]", "value": -0.279}, {"measurement": "glycan array binding signal (z-score)", "setting": "[12]", "value": 2.01}, {"measurement": "glycan array binding signal (z-score)", "setting": "[13]", "value": 1.28}, {"measurement": "glycan array binding signal (z-score)", "setting": "[14]", "value": 2.02}, {"measurement": "glycan array binding signal (z-score)", "setting": "[15]", "value": -0.238}, {"measurement": "glycan array binding signal (z-score)", "setting": "[16]", "value": 1.34}, {"measurement": "glycan array binding signal (z-score)", "setting": "[17]", "value": -0.245}, {"measurement": "glycan array binding signal (z-score)", "setting": "[18]", "value": -0.324}, {"measurement": "glycan array binding signal (z-score)", "setting": "[19]", "value": -0.085}, {"measurement": "glycan array binding signal (z-score)", "setting": "[20]", "value": -0.347}, {"measurement": "glycan array binding signal (z-score)", "setting": "[21]", "value": 0.188}, {"measurement": "glycan array binding signal (z-score)", "setting": "[22]", "value": -0.36}, {"measurement": "glycan array binding signal (z-score)", "setting": "[23]", "value": -0.257}, {"measurement": "glycan array binding signal (z-score)", "setting": "[24]", "value": -0.295}, {"measurement": "glycan array binding signal (z-score)", "setting": "[25]", "value": -0.363}]}, {"binder": "B2", "values": [{"measurement": "glycan array binding signal (z-score)", "setting": "[1]", "value": -0.112}, {"measurement": "glycan array binding signal (z-score)", "setting": "[26]", "value": 2.48}, {"measurement": "glycan array binding signal (z-score)", "setting": "[27]", "value": 2.46}, {"measurement": "glycan array binding signal (z-score)", "setting": "[28]", "value": -0.271}, {"measurement": "glycan array binding signal (z-score)", "setting": "[29]", "value": -0.236}, {"measurement": "glycan array binding signal (z-score)", "setting": "[30]", "value": -0.188}, {"measurement": "glycan array binding signal (z-score)", "setting": "[31]", "value": -0.31}, {"measurement": "glycan array binding signal (z-score)", "setting": "[32]", "value": -0.348}, {"measurement": "glycan array binding signal (z-score)", "setting": "[14]", "value": 6.24}, {"measurement": "glycan array binding signal (z-score)", "setting": "[33]", "value": -0.224}, {"measurement": "glycan array binding signal (z-score)", "setting": "[34]", "value": 2.4}, {"measurement": "glycan array binding signal (z-score)", "setting": "[35]", "value": 1.02}, {"measurement": "glycan array binding signal (z-score)", "setting": "[36]", "value": 0.697}, {"measurement": "glycan array binding signal (z-score)", "setting": "[37]", "value": -0.29}]}]}
